Compound activity as filed in PubChem BioAssay.
Compounds with a hit are over-represented: about 12% of the library has one in this group of screens.
USP8 block: inhibitors of human USP8 deubiquitinase. actives 4.2% (n = 47,000). purified USP8, Ub-rhodamine cleavage fluorescence, 30 min. Ubiquitin carboxyl-terminal hydrolase 8 (Homo sapiens), P40818. inhibition, % at 20 µM. AID 1645853, 2021
USP30 inh: inhibitors of human USP30 deubiquitinase; actives 5.3% (n = 47,000); purified USP30, Ub-rhodamine cleavage fluorescence; inhibition, % at 25 µM; Ubiquitin carboxyl-terminal hydrolase 30 (Homo sapiens), Q70CQ3
USP17 block: inhibitors of human USP17 deubiquitinase | purified USP17, Ub-rhodamine cleavage fluorescence, 3 h | inhibition, % at 50 µM | actives 6.5% (n = 47,000)
Target sequence (A8MUK1 whole entry, looked up): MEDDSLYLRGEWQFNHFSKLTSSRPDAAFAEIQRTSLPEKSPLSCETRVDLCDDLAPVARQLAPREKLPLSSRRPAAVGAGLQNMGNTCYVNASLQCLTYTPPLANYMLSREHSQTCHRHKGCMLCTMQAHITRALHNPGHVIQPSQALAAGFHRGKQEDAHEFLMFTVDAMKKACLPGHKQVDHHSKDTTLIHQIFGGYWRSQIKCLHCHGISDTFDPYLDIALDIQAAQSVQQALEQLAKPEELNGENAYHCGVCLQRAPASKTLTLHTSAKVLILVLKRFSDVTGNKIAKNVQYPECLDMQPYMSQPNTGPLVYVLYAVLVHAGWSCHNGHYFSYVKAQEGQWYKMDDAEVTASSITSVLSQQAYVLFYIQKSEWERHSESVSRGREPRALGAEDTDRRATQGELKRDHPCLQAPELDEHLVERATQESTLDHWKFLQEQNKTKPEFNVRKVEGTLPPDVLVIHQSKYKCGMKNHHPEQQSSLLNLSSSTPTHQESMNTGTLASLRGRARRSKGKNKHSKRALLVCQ
A number is an active result; – = inactive; · = no result given. Cut-off read from the data, not from the text of the source: active = inhibition above about 30%; inactive = the rest.

SMILES	USP8 block	USP30 inh	USP17 block
Cc1nc(-c2ccncc2)nc2c1CC(=O)N2CCN1CCOCC1	–	–	–
O=C(Cc1c[nH]c2ccccc12)N1C[C@@H](O)[C@H](N2CCCC2)C1	–	–	–
O=C(Cc1ccc(Cl)cc1)N1CCC2(CCCN2CCc2ccccc2)C1 (configuration not stated)	–	–	–
CO/C1=C\C(C)=C\[C@@H](C)[C@@H](O)[C@H](C)C/C(C)=C/C=C/[C@H](OC)[C@@H]([C@@H](C)[C@@H](O)[C@H](C)[C@@]2(O)C[C@@H](OC(=O)/C=C/C(=O)NC3=C(O)CCC3=O)[C@H](C)[C@@H](C(C)C)O2)OC1=O	–	–	40
NC(=O)N1c2ccccc2[C@@H]2CNCC[C@H]21	–	–	–
COc1ccc(C2SCC(=O)Nc3c2c(=O)[nH]n3C2CCCCCC2)cc1OC (configuration not stated)	–	–	–
O=C1CSC(c2ccc3c(c2)OCO3)c2c(n(C3CCCCCC3)[nH]c2=O)N1 (configuration not stated)	83	33	–
COCc1cc(C2SCC(=O)Nc3c2c(-c2ccccc2)nn3-c2ccccc2)ccc1OC (configuration not stated)	–	–	–
c1ccc(C2CCN(CCc3cc4ccccc4[nH]3)CC2)cc1	–	–	–
O=C(COc1ccc(F)cc1)N1CCN(Cc2ccncc2)CC1	–	–	–
COc1ccc(C2=NCC(=O)N(Cc3nc(-c4ccccc4)oc3C)c3sccc32)cc1	–	–	–
O=C(Nc1nccs1)c1cccn(Cc2ccc(Cl)c(Cl)c2)c1=O	–	–	31
CC1[C@@H]2[C@@H](COc3cccnc3)C[C@H](CN1S(C)(=O)=O)N2C (some centres not stated)	–	–	–
COc1ccc(C2SCC(=O)Nc3c2c(=O)[nH]n3C2CCCCCC2)cc1 (configuration not stated)	–	–	50
Cc1cc(C)nc(-n2nc(C)c3c2NC(=O)CSC3c2ccc(F)cc2F)n1 (configuration not stated)	–	77	45
Cc1nn(C2CCCC2)c2c1C(c1ccc(Br)cc1)SCC(=O)N2 (configuration not stated)	–	–	–
Cc1noc(C)c1CN1CC[C@H]2C[C@@H](C(=O)N3CCCC3)O[C@@H]2C1	–	–	·
CCOc1ccc(C2SCC(=O)Nc3c2c(=O)[nH]n3C2CCCCC2)cc1 (configuration not stated)	88	35	–
O=C(O)c1cccc2nc3ccccc3nc12	–	–	39
C[C@@H]1O[C@H]2C3=C(C(=O)[C@H]4O[C@H]4[C@@H]3O)[C@@H]1[C@H]1[C@H](C)OC=C3[C@@H](O)[C@@H]4O[C@@H]4C(=O)[C@]312	–	–	–
O=C(CN1CC=C(c2ccccc2)CC1)Nc1ccccc1Cl	–	–	–
COc1ccc(C2SCC(=O)Nc3c2c(=O)[nH]n3C2CCCC2)cc1 (configuration not stated)	–	–	–
CC1(C)CC(n2[nH]c(=O)c3c2NC(=O)CSC3c2ccc(OCc3ccccc3)cc2)CCO1 (configuration not stated)	–	53	–
O=C(Nc1nc2ccccc2s1)c1cccn(Cc2cccc(Cl)c2)c1=O	–	–	46
CC(C)(C)c1cn(C[C@H]2CC3CCN2C[C@@H]3C(=O)Nc2ccccc2)nn1 (some centres not stated)	–	–	–
SMILES	USP8 block	USP30 inh	USP17 block
CN1CCN(c2c3c(nc4ncnn24)CCC3)CC1	–	–	–
COc1cccc2c1N(Cc1ccccc1)C(=O)C21CCN(C(=O)NCCN)CC1	–	–	–
Cc1nn(C2CCOC(C)(C)C2)c2c1C(c1ccccc1)SCC(=O)N2 (configuration not stated)	–	–	–
COc1cc2c(c3oc4cccc(O)c4c(=O)c13)C1C=COC1O2 (configuration not stated)	–	–	54
Cc1ccc(C2SCC(=O)Nc3c2c(=O)[nH]n3C2CCCCC2)cc1 (configuration not stated)	88	–	–
O=C(Nc1nc2ccc([N+](=O)[O-])cc2s1)c1cccn(Cc2ccc(F)cc2)c1=O	–	–	–
CCN1CCC2(COCc3c(C)nc(-c4ccccc4)nc32)C1 (configuration not stated)	–	–	–
O=C(CN1CCCc2ccccc21)Nc1ccc(Cl)cc1C(=O)c1ccccc1	–	·	–
O=S1(=O)Cc2cnc(NCC3CC3)nc2[C@H]2CNC[C@H]21	–	–	–
COC(=O)C1=CO[C@@H](C)[C@H]2CN3CCc4c([nH]c5cc(OC)ccc45)[C@@H]3C[C@H]12	–	–	–
O=C1CSC(c2ccc3c(c2)OCO3)c2c(-c3ccccc3)nn(-c3ccccc3)c2N1 (configuration not stated)	–	30	–
O=C(CN1CC=C(c2ccccc2)CC1)Nc1ccc(N2CCOCC2)cc1	–	–	–
Cc1cc(OCC(=O)N2CCC3(O)CCCCC3C2)c2c3c(c(=O)oc2c1)CCCC3 (configuration not stated)	–	–	–
COc1c2c(c(O)c3c1C(=O)c1c(cc(O)c(C)c1O)C3=O)-c1c(cc3c(c1O)C(=O)OC3O)CC2 (configuration not stated)	72	59	94
Oc1ccc2ccccc2c1CN1CC=C(c2ccccc2)CC1	35	–	–
CCOc1ccc(C2SCC(=O)Nc3c2c(=O)[nH]n3C2CCCCCC2)cc1 (configuration not stated)	–	–	–
Cc1cc(C)nc(-n2nc(C)c3c2NC(=O)CSC3c2ccc(O)cc2)n1 (configuration not stated)	–	–	–
